# Hits are enriched below; roughly 5.7% of the tested compounds scored in any of these assays.
# ClpP mod: qHTS Assay for Activators of ClpP | ATP-dependent Clp protease proteolytic subunit (Bacillus subtilis (strain 168)), P80244 | 1.9% of 340,000 active | Potency, µM (doses to about 57.5 µM) | AID 651965, 2013 | purified B. subtilis ClpP, FRET peptide cleavage, 20 min; active means well fitted falling curve with a large enough effect; inconclusive means small, poorly fitted or top-dose-only effect; inactive means no such curve, though single readings can be large or run the other way; further: the source files actives as falling curves though it sought activators and does not explain the sign; nearly all actives have a fitted effect of over 65% in size
#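 Purified B. subtilis ClpP, 10 microg/mL final in Tris/HCl pH8 with KCl, BSA, glycerol and Tween-20, cleaved an Abz/nitrotyrosine-quenched decapeptide. Fluorescence (ex 320, em 430) was read at 0 and 20 min at room temperature. Delta was normalized to 5.8 microM ADEP and DMSO/no-enzyme controls.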
# D3 ag: activates the human D3 dopamine receptor; max activation, %; D3R DiscoveRx beta-arrestin cells, luminescence, 90 min; P35462; 0.58% of 410,000 active; in the data active means max activation above about 30%
#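 Cells at 1500/well, incubated overnight, then treated with pinned compounds (dopamine as control) for 90 min at 37 degrees C. DiscoveRx reagent added for 30 - 60 minutes at room temperature; luminescence read.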
# GLP1R cytotox: cytotoxicity counter-screen for GLP-1 receptor inverse agonists. Potency, µM (series often up to 38.3 µM), actives largely listed as inhibitors. 0.13% of 410,000 active. AID 624418. HEK293 cAMP-luciferase reporter cells, luminescence, 24 h;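 further: loss of luciferase light is scored as toxicity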
#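 Cells in DMEM/10% Nu serum/1% pen-strep, 1536-well format. Pre-incubated 12 h, dosed with 23 nL compound, incubated a further 24 h. Luciferase detection, 12 min at room temp, luminescence.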
# GLP-1R inv ag: acts as inverse agonist at human GLP-1 receptor | Potency, µM (doses to about 38.3 µM), actives largely listed as inhibitors | 1.6% of 410,000 active | P43220 | HEK293 GLP-1R CRE-luciferase, luminescence, 24 h; GLP-1R form is constitutively active; further: nearly all actives have a fitted effect of over 55% in size
# Target sequence (P43220 whole entry, looked up): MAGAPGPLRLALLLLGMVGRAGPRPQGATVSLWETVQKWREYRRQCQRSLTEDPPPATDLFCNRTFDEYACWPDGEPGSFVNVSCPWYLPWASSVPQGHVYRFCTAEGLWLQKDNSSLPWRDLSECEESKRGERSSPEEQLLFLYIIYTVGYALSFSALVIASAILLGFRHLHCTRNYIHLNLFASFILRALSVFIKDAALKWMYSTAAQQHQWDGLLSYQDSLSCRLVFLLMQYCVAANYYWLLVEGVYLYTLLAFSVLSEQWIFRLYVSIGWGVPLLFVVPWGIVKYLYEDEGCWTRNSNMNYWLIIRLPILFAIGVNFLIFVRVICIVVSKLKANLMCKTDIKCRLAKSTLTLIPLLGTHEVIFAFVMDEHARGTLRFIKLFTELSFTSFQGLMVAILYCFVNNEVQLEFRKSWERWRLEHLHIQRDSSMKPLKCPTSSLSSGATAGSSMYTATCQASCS
#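 Seeding at 200 cells/uL, 12 h culture, 24 hr compound treatment, then luciferase reagent and a luminescence read; cells are HEK293 stably expressing a constitutively active GLP-1R plus cAMP-responsive luciferase.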
# D3 antag: D3 dopamine receptor (human) antagonism; P35462; D3R cells, DiscoveRx beta-arrestin luminescence, antagonist mode; active compounds read low; 2.5% of 360,000 active; max response, negative = inhibition, %; in the data active means max response below about -50%; inconclusive means no clear call, values can overlap the other calls
#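 Cells plated overnight at 1500 cells/well, then exposed to library compounds with dopamine controls for 90 minutes at 37 degrees C. DiscoveRx reagent added for 30–60 minutes at room temperature; luminescence read, quantitative HTS format.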
# GLP1R ag: activates the human GLP-1 receptor. P43220. 0.007% of 380,000 active. Potency, µM (titrated, usually from 45.6 µM), hits mostly activators. AID 624172. HEK293 GLP-1R CRE-luciferase, luminescence, 4-6 h; cells express a hypersensitive GLP-1R form
# A number is an active result; n = inactive; u = inconclusive; x = no result given; [ ] = dose if it differs, or a comment. Unless noted, the call rests on the fitted dose curve; in most records, active means well fitted curve in the direction sought with a large enough effect; inconclusive means small, poorly fitted or top-dose-only effect, or another doubt; inactive means no such curve, though single readings can be large; an effect the other way counts as inactive or inconclusive.
SMILES,ClpP mod,D3 ag,GLP1R cytotox,GLP-1R inv ag,D3 antag,GLP1R ag
NC(CCC(=O)NC(CS)C(=O)NCC(=O)O)C(=O)O (stereo not given),n,n,n,n,n,n
Cc1ccc(C)c(NC(=O)CSc2nccn2-c2cccc(C)c2C)c1,n,n,n,13µM,x,x
CCCCOc1ccc(CNC(=O)c2cnc3sc(N4CCOCC4)nn3c2=O)cc1,u,n,n,n,x,x
COc1ccc(-c2nc3scc(CCNC(=O)c4cc(OC)cc(OC)c4)n3n2)cc1,n,n,n,n,x,x
COC(=O)c1ccc(NC(=O)C2CC3CCC2C3)cc1 (stereo not given),x,n,n,n,n,n
CCOc1ccc(OCCC(=O)OCC(=O)NNC(=O)c2ccccc2)cc1,x,n,n,n,n,n
O=C(CN(C(=O)c1ccccc1Cl)C1CCCCC1)Nc1ccc(Cl)c([N+](=O)[O-])c1,n,n,n,4µM,n,n
COc1ccc(S(=O)(=O)N2CCCCCC2)cc1C(=O)N(C)Cc1ccc(F)cc1,n,n,n,u,n,n
CCOC(=O)N1CCC(N(CCN(C)C)C(=S)Nc2cccc(Cl)c2)CC1,n,n,n,11µM,n,n
Nc1ccc(C(=O)OCCCc2nc3ccccc3[nH]2)cc1,28µM,n,n,n,n,n
Cc1ccc(C)c(OCCOCCN2CCOCC2)c1,n,n,n,n,-56.0,u
CCCCN1CC(=O)N2[C@@H]3c4cc(OC)ccc4OC[C@@H]3[C@H](C(=O)OCC)[C@]2(C)C1=O,n,49,n,n,n,n
Cc1ccccc1NC(=O)c1c(NC(=O)c2ccco2)sc2c1CCC(C(C)(C)C)C2 (stereo not given),n,n,n,n,x,x
COc1ccc(NC(=O)CCCN2C(=O)CCC2=O)cc1Cl,u,n,n,n,n,n
COc1ccc2[nH]c(=O)c(CN(CC3CCCO3)C(=O)Nc3ccc(F)cc3)cc2c1 (stereo not given),15.8µM,n,n,n,n,n
Cc1ccc(CNC(=O)c2ccc3c(c2)NC(=O)C(CS(=O)(=O)Cc2cccc(C)c2)N3)cc1 (stereo not given),u,n,n,n,x,x
CCN1CC(CN(C)Cc2cn(-c3cccc(C)c3)nc2-c2cccc(F)c2)CC1=O (stereo not given),n,n,n,10µM,n,u
CCCCCCn1c(=O)n2n(c1=O)[C@@H]1CN(S(=O)(=O)c3ccc(C)cc3)C[C@]1(O)[C@@H](OC(=O)NCc1ccc(OC)c(OC)c1)C2,n,n,n,u,n,n
O=C(N1CCN(Cc2ccccc2)CC1)C12CC3CC(CC(C3)C1)C2,n,n,n,u,-65,n
CCOc1ccc2c(c1)sc1nc(=O)n(-c3ccc(Cl)c(Cl)c3)c(=O)n12,n,n,n,n,x,x
Oc1ccccc1C1C=C(c2ccc3c(c2)OCO3)NC(c2cccc(Cl)c2)N1 (stereo not given),n,x,x,x,x,x
Cc1cc(NC(=O)c2ccc3c(c2)OCCO3)cc(-c2nc3ccccc3o2)c1O,n,n,n,n,x,n
Cc1ccc(C(=O)OCC(=O)Nc2ccccc2C(F)(F)F)cc1S(=O)(=O)N1CCCCC1,n,n,n,10µM,n,n
Cc1ccc2nc(SCC(=O)N3CCCC3)nc(=O)n2c1,25.1µM,n,n,n,n,n
CCCN1CCN(CCCNC(=O)c2ccc3c(Cl)c4c(nc3c2)CCCC4)CC1,n,n,u,5µM,n,n
SMILES,ClpP mod,D3 ag,GLP1R cytotox,GLP-1R inv ag,D3 antag,GLP1R ag
Cc1nc(SCC(=O)O)c2oc3ccccc3c2n1,n,n,n,n,n,n
CCc1nnc2c(N3CCN(c4cc(Cl)ccc4C)CC3)nc3ccccc3n12,n,n,n,n,x,x
CCOC(=O)C1CCN(S(=O)(=O)c2cc(-c3cc(C)no3)ccc2OC)CC1,n,n,n,n,x,x
CC1=C(C(=O)Nc2cccnc2)C(c2cccc(Br)c2)n2nc(SCc3ccccc3)nc2N1 (stereo not given),n,n,n,n,x,n
Cc1ccccc1N=C(NOCc1ccc(Cl)cc1Cl)c1nonc1N,n,n,n,n,-84.7,n
CS(=O)(=O)N(CC(=O)N1CCCCCC1)Cc1ccc(Cl)cc1,n,n,n,n,-78.4,n

# High-throughput results as filed in PubChem BioAssay.
